The text below walks through data of PubChem BioAssay (NCATS).

Assay [1] is described as follows: MultiTox-Fluor Cytotoxicity Assay - LYMP1-002 - Live Cells (AID 955).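 Further: cells exposed to compound for 16 hours.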 Further: potency means the concentration at half of the fitted maximal effect. A digest of the protocol:
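Cytotoxicity in the human lymphoblastoid line LYMP1-002 is measured as loss of live-cell protease activity after 16 h treatment in complete culture medium. AC50 is derived from Hill-equation fits of qHTS concentration-response data.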

Assay [2] is described as follows: MultiTox-Fluor Cytotoxicity Assay - LYMP1-002 - Dead Cells (AID 960). Further: nearly all actives have a fitted effect of over 60% in size. Further: potency means the concentration at half of the fitted maximal effect. A digest of the protocol:
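Acute cytotoxicity in a human lymphoblastoid line is scored as rising dead-cell protease signal after 16 hr exposure at 37 C, measured fluorometrically (485/520).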

Assay [3] in a line: MultiTox-Fluor Cytotoxicity Assay - LYMP1-003 - Dead Cells (AID 961).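 Further: cells exposed to compound for 16 h at 37 °C; nearly all actives have a fitted effect of over 70% in size.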 Further: potency means the concentration at half of the fitted maximal effect. Summed up:
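Acute toxicity is scored as increased dead-cell protease activity in human lymphoblastoid LYMP1-003 cells after 16 h compound exposure in complete culture medium. Activity is normalized to DMSO basal and 15 uM tetraoctylammonium bromide as full response.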

Assay [4] can be described thus: MultiTox-Fluor Cytotoxicity Assay - LYMP1-003 - Live Cells (AID 962).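 Further: cells exposed to compound for 16 hours at 37 °C; cytotoxic hits lower the live-cell protease signal.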 A digest of the protocol:
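Cells plated at 2500 per well and incubated 5 hr; compounds added and incubated 16 hr at 37 C; MultiTox-Fluor reagent added for 60 min at room temperature; fluorescence of liberated AFC measured at 405/510 nm.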

Assay [5] is described as follows: Cell Viability - LYMP1-003 - Assay at 24 hr (AID 963). Further: potency means the concentration at half of the fitted maximal effect. A digest of the protocol:
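Acute toxicity in LYMP1-003 lymphoblastoid cells: 24 hr compound treatment at 37 C, ATP measured with CellTiter-Glo after 30 min at room temperature. AC50 derived by fitting the Hill equation to qHTS titrations.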

Assay [6] in a line: Cell Viability - LYMP1-003 - Assay at 40 hr (AID 964). Further: nearly all actives have a fitted effect of over 60% in size. Further: potency means the concentration at half of the fitted maximal effect. A digest of the protocol:
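This qHTS cytotoxicity screen treats human lymphoblastoid cells (LYMP1-003) with compounds for 40 hr and quantifies cellular ATP via luciferase luminescence.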

Assay [7] in a line: Cell Viability - LYMP2-003 (AID 965).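 Further: cells exposed to compounds for 24 h before reading; nearly all actives have a fitted effect of over 50% in size.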 Further: potency means the concentration at half of the fitted maximal effect. Summed up:
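Human lymphoblastoid LYMP2-003 cells, 2500/well, exposed to compounds for 24 h at 37 C in complete medium. Viability read as intracellular ATP by CellTiter-Glo luminescence; AC50 from Hill-equation fits of qHTS concentration-response data.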

Assay [8] is described as follows: Cell Viability - LYMP2-004 (AID 966). Further: nearly all actives have a fitted effect of over 65% in size. Further: potency means the concentration at half of the fitted maximal effect. Summed up:
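Acute toxicity is scored as a concentration-dependent drop in intracellular ATP, quantified by luciferase luminescence, in human lymphoblastoid cells exposed to compound for 24 hr. AC50 derives from Hill-equation modelling.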

Assay [9] in a line: Cell Viability - LYMP2-005 (AID 967). Further: potency means the concentration at half of the fitted maximal effect. Summed up: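 Human lymphoblastoid LYMP2-005 cells, 2,500 per well in complete medium, rested 5 h at 37C then compound-treated 24 h at 37C. Intracellular ATP read by CellTiter-Glo luminescence after 30 min at room temperature; AC50 from Hill-equation fits of concentration-response data.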
Assay [10] can be described thus: Cell Viability - LYMP2-011 (AID 969). Further: nearly all actives have a fitted effect of over 60% in size. Further: potency means the concentration at half of the fitted maximal effect. Summed up: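 Acute toxicity is scored as a concentration-dependent drop in intracellular ATP of a human lymphoblastoid line after 24 hr treatment. Values are AC50s modeled with the Hill equation.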
Assay [11] in a line: Cell Viability - LYMP2-013 (AID 970). Further: nearly all actives have a fitted effect of over 55% in size. Further: potency means the concentration at half of the fitted maximal effect. Summed up:
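Acute toxicity was measured in human lymphoblastoid cells (2500/well) exposed to compound titrations for 24 hr, with ATP luminescence (CellTiter-Glo) as read-out and AC50 fitted by Hill equation.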

A short description of assay [12]: Cell Viability - LYMP2-015 (AID 971). Further: nearly all actives have a fitted effect of over 55% in size. Further: potency means the concentration at half of the fitted maximal effect. A digest of the protocol: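 Acute toxicity was scored as a concentration-dependent drop in intracellular ATP in lymphoblastoid cells after 24 hr compound exposure in complete medium. Detection used CellTiter-Glo luciferase luminescence.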
Assay [13] in a line: Cell Viability - LYMP2-017 (AID 972). Further: nearly all actives have a fitted effect of over 55% in size. Further: potency means the concentration at half of the fitted maximal effect. A digest of the protocol:
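Steps: plate 2500 lymphoblastoid cells per well; incubate 5 hr at 37 C; add compound across a concentration series and incubate 24 hr at 37 C; add CellTiter-Glo and read luminescence after 30 min at room temperature; fit Hill curves for AC50.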

Assay [14] in a line: Cell Viability - LYMP2-019 (AID 973). Further: nearly all actives have a fitted effect of over 55% in size. Further: potency means the concentration at half of the fitted maximal effect. Summed up:
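Cells plated at 2500/well and allowed 5 hr at 37 C before compound addition. After 24 hr incubation, CellTiter-Glo reagent was added, plates sat 30 min at room temperature, and luminescence was recorded.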

The nature of assay [15]: Cell Viability - LYMP2-023 (AID 975). Further: nearly all actives have a fitted effect of over 55% in size. Further: potency means the concentration at half of the fitted maximal effect. A digest of the protocol: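 Concentration-dependent drop in intracellular ATP measures acute cytotoxicity in a human lymphoblastoid line treated for 24 hours in complete culture medium. AC50 values are taken from Hill-equation fits of qHTS data.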
Assay [16] in a line: Cell Viability - LYMP2-025 (AID 976). Further: potency means the concentration at half of the fitted maximal effect. Summed up:
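In qHTS format, LYMP2-025 lymphoblastoid cells in complete culture medium received compound for 24 hr; ATP-based CellTiter-Glo signal gave viability, with AC50 derived by Hill equation.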

Assay [17] in a line: Cell Viability - LYMP2-002 (AID 977).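 Further: compound exposure lasted 24 h at 37 °C.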 Further: potency means the concentration at half of the fitted maximal effect. Summed up: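 Human lymphoblastoid LYMP2-002 cells, 2500 per well, exposed to compounds for 24 h at 37 C in complete medium; viability read as intracellular ATP by CellTiter-Glo luminescence, AC50 from Hill fits.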
A short description of assay [18]: Cell Viability - LYMP2-006 (AID 978). Further: nearly all actives have a fitted effect of over 60% in size. Further: potency means the concentration at half of the fitted maximal effect. Summed up:
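Human lymphoblastoid cells (LYMP2-006), 2500/well in complete medium, were treated with compound for 24 hr at 37 C. Cellular ATP was read by CellTiter-Glo luminescence after 30 min, and AC50 values came from Hill-equation fits of concentration-response data.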

Assay [19] can be described thus: Cell Viability - LYMP2-007 (AID 979). Further: potency means the concentration at half of the fitted maximal effect. Summed up: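 Acute toxicity is scored as a concentration-dependent fall in intracellular ATP in human lymphoblastoid cells treated 24 hr at 37 C, measured by luciferase luminescence; Hill-equation modelling yields AC50.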
The nature of assay [20]: Cell Viability - LYMP2-008 (AID 980). Further: nearly all actives have a fitted effect of over 60% in size. Further: potency means the concentration at half of the fitted maximal effect. A digest of the protocol:
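Acute cytotoxicity is scored as concentration-dependent loss of cellular ATP in a human lymphoblastoid line after 24 hr treatment at 37 C. ATP is quantified by luciferase luminescence.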

The structures appear in SMILES notation. Results filed as inconclusive are left out. Activity calls are given as the source filed them. The call rests on the fitted dose curve; in most records, active means well fitted curve in the direction sought with a large enough effect; inconclusive means small, poorly fitted or top-dose-only effect, or another doubt; inactive means no such curve, though single readings can be large; an effect the other way counts as inactive or inconclusive.

For the compound `O=C(NO)c1ccccc1`, the Potency result in assay [1], in [2], in assay [3], in assay [4], in assay [5] and in assay [6] was “inactive” throughout. Besides, the Potency entry in assay [7], in assay [8], in assay [9], in [10], in assay [11] and in assay [12] was “inactive” in each case. The Potency result in assay [13], in assay [14], in assay [15], in [16], in [17] and in assay [18] was “inactive” each time. Also, the Potency result in assay [19] and in assay [20] was “inactive” each time.

In the case of `COc1cc(C=O)ccc1O`, the Potency result in assay [1], in assay [2], in assay [3], in [4], in assay [5] and in assay [6] was “inactive” each time. Also, the Potency result in [7], in [8], in assay [9], in assay [10], in assay [11] and in assay [12] was “inactive” throughout. The Potency entry in [13], in assay [14], in [15], in [16], in assay [17] and in assay [18] was “inactive” each time. The Potency result in [19] and in assay [20] was “inactive” in each case.

For `CC(=O)OC/C=C(C)/C=C/C=C(C)/C=C/C1=C(C)CCCC1(C)C`, the Potency result in [1], in assay [2], in assay [3], in assay [4], in assay [5] and in [16] was “inactive” in each case. Also, the Potency in assay [12] and in assay [13] was 50.1 µM (active) each time.

With `CC(C)(C)c1ccc(O)c(O)c1`, the Potency result in assay [1], in assay [2], in [4] and in assay [5] was “inactive” throughout. The Potency is 25.1 µM (active) in assay [6]; 50.1 µM (active) in assay [7]; 39.8 µM (active) in assay [11]; 31.6 µM (active) in assay [12]; 39.8 µM (active) in [13]; 39.8 µM (active) in assay [14]. In addition, the Potency in [18] is 50.1 µM (active); in [19], 39.8 µM (active); in [20] it was 50.1 µM (active).

With `Nc1ccc(O)cc1`, the Potency in assay [1] was 25.1 µM (active); in assay [2] it was 31.6 µM (active); in assay [3] it was 50.1 µM (active); in [5] it was 50.1 µM (active); in [6], 39.8 µM (active); in assay [7] it was 25.1 µM (active). Further, the Potency in assay [8] was 25.1 µM (active); in [9], 25.1 µM (active); in assay [10], 39.8 µM (active); in assay [11], 50.1 µM (active); in [12] it was 31.6 µM (active); in assay [13], 39.8 µM (active). For the same compound, the Potency in assay [14] was 39.8 µM (active); in assay [15] it was 50.1 µM (active); in assay [17], 39.8 µM (active); in assay [18], 50.1 µM (active); in assay [19] it was 31.6 µM (active); in [20], 39.8 µM (active).

As to `CC(C)C(C)(C)C(C)(C)C(C)(C)S`, the Potency result in assay [1], in assay [3], in assay [4], in [5], in assay [6] and in assay [7] was “inactive” throughout. For the same compound, the Potency entry in assay [8], in assay [10], in [11], in assay [12], in assay [13] and in assay [14] was “inactive” in each case. Besides, the Potency result in assay [15], in [16], in [17], in [18], in assay [19] and in assay [20] was “inactive” throughout.

As to `Cc1cc(C(C)(C)C)c(O)c(C(C)(C)C)c1`, the Potency result in assay [1], in [3], in assay [4], in [5], in assay [6] and in assay [7] was “inactive” throughout. For the same compound, the Potency result in [8], in assay [9], in assay [10], in assay [11], in assay [12] and in assay [13] was “inactive” each time. Further, the Potency result in assay [14], in [15], in assay [16], in assay [17], in assay [18] and in [19] was “inactive” in each case. For the same compound, the Potency result in [20] was “inactive”.

Take `Nc1c2ccccc2nc2ccccc12`: the Potency result in [1] and in assay [4] was “inactive” throughout. Further, the Potency was 7.94 µM (active) in assay [2]; 15.8 µM (active) in assay [3]; 25.1 µM (active) in [5]; 20 µM (active) in assay [6]; 25.1 µM (active) in assay [7]; 12.6 µM (active) in [8]. For the same compound, the Potency is 12.6 µM (active) in assay [10]; 12.6 µM (active) in [11]; 10 µM (active) in assay [12]; 15.8 µM (active) in assay [13]; 10 µM (active) in assay [14]; 12.6 µM (active) in [15]. In addition, the Potency in assay [16] is 12.6 µM (active); in assay [17], 7.94 µM (active); in [18] it was 20 µM (active); in assay [19], 15.8 µM (active); in assay [20], 12.6 µM (active).

As to `CCCCC(CC)COC(=O)c1ccccc1C(=O)O` (stereo not given), the Potency entry in assay [1], in [2], in assay [3], in [4], in [5] and in assay [6] was “inactive” throughout. Besides, the Potency entry in assay [7], in assay [8], in assay [9], in assay [10], in assay [11] and in [12] was “inactive” each time. Moreover, the Potency result in [13], in assay [14], in [15], in [16], in assay [17] and in assay [18] was “inactive” each time. The Potency result in assay [19] and in [20] was “inactive” each time.

For `O=C(c1ccccc1)c1ccccc1`, the Potency result in assay [1], in assay [2], in [3], in [4], in assay [5] and in assay [6] was “inactive” each time. In addition, the Potency result in assay [7], in assay [8], in [9], in [10], in assay [11] and in assay [12] was “inactive” each time. The Potency result in assay [13], in assay [14], in assay [15], in assay [16], in assay [17] and in [18] was “inactive” each time. For the same compound, the Potency result in assay [19] and in assay [20] was “inactive” throughout.

Take `O=C(Oc1ccccc1)c1ccccc1O`: the Potency result in assay [1], in [2], in [3], in assay [4], in assay [5] and in [6] was “inactive” in each case. Besides, the Potency result in [7], in [8], in [9], in assay [10], in assay [11] and in [12] was “inactive” in each case. Also, the Potency result in [13], in [14], in assay [15], in assay [16], in [17] and in [18] was “inactive” each time. Further, the Potency entry in assay [19] and in [20] was “inactive” throughout.
